Shown are actives, neighbours in structure and some others; about 2.3% of the full set was active somewhere.
miR-21 reporter: qHTS Assay for Modulators of miRNAs and/orActivators of miR-21; HeLa miR-21 FLuc reporter, luciferase, 48 h; Potency, µM (highest dose often 38.3 µM), actives largely listed as activators; 340,000 tested, under 10 active; AID 2288, 2010;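 note: miR-21 action dims this reporter so a rising signal means less miR-21 action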
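Luminescence from a firefly luciferase reporter carrying a miR-21 binding site downstream, stably expressed under a CMV promoter in HeLa cells that make miR-21 endogenously, reports miRNA modulation after 48 h compound exposure up to approximately 40uM final.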
Glioma ERSR ind: qHTS for Inducers of the Endoplasmic Reticulum Stress Response (ERSR) in Human Glioma: qHTS | Potency, µM, hits mostly activators | U87-MG GRP78 promoter luciferase reporter, 16 h | 420,000 tested, 0.02% active | AID 602332, 2012; note: series mostly up to about 76 µM; nearly all actives have a fitted effect of over 35% in size
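Stably transfected U87-MG human glioma cells carrying a GRP78-based luminescent sensor were seeded at 1000 cells/well, pin-dosed with compounds and incubated 16 h. Luciferase reagent was then added, and end-point luminescence was read after 10 min at room temperature.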
Nrf2 activator: qHTS of Nrf2 Activators. AREc32 ARE-luciferase reporter (MCF7-derived line), luminescence, 24 h. Potency, µM (top dose mostly 46.1 µM), usual class: activators. 410,000 tested, 0.31% active. AID 624171, 2012; note: nearly all actives have a fitted effect of over 65% in size
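Steps: seed AREc32_Fluc cells (1000/well, 5% FBS OPTI-MEM); incubate overnight at 37 deg C; add 23 nL compound; incubate 24 hr; add Steady-Glo; hold 30 min RT; read luminescence.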
Mito fusion yeast: qHTS Assay for Small Molecule Inhibitors of Mitochondrial Division or Activators of Mitochondrial Fusion; S. cerevisiae fusion-defective mutant growth rescue, CellTiterGlo 48 h; Potency, µM (doses to about 46.1 µM), usual class: activators; 320,000 tested, 0.23% active; AID 485298, 2010; note: nearly all actives have a fitted effect of over 45% in size
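Temperature-sensitive fusion-defective S. cerevisiae (e.g. fzo1-1, mgm1-5) were grown with compound in YPEG medium (3% ethanol, 3% glycerol) for 48 hours at 37C. Growth rescue was measured as viability by CellTiterGlo luminescence after 10 minutes at ambient.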
A549 tox: Nrf2 qHTS screen for inhibitors: counterscreen for cytotoxicity; AID 504648, 2011; 390,000 tested, 0.16% active; A549 ARE-Fluc cells, CellTiter-Fluor viability, 18-24 h; Potency, µM (top dose mostly 46 µM), hits mostly inhibitors
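A549 ARE_Fluc cells in 5% FBS OPTI-MEM were exposed to compounds in concentration-response for 18-24 h at 37 deg C. Viability was read by CellTiter-Fluor fluorescence (Ex 405/Em 525) after 30 min, before the luciferase read.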
Nrf2 block: Nrf2 qHTS screen for inhibitors | A549 ARE-Fluc reporter, luciferase luminescence, 18-24 h | Potency, µM (titrated, usually from 46 µM), hits mostly inhibitors | 360,000 tested, 2.1% active | AID 504444, 2011; note: nearly all actives have a fitted effect of over 60% in size
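In this cell-based qHTS, ARE-driven firefly luciferase in A549 cells reports Nrf2 activity; the luminescent signal after BugLite lysis is the measured value, with a prior CellTiter-Fluor read for cell health.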
Hits are given with their value; - = inactive; ? = inconclusive; . = no result given; [ ] = dose if it differs, or a comment. Calls come from the whole dose curve; as a rule, active = well fitted curve in the direction sought with a large enough effect; inconclusive = small, poorly fitted or top-dose-only effect, or another doubt; inactive = no such curve, though single readings can be large; an effect the other way counts as inactive or inconclusive.

SMILES	miR-21 reporter	Glioma ERSR ind	Nrf2 activator	Mito fusion yeast	A549 tox	Nrf2 block
CN(CC(=O)Nc1ccc(Cl)c(C(F)(F)F)c1)CC(=O)NC1CCCCC1	.	-	-	-	?	12µM
O=C(CCNS(=O)(=O)c1ccc(Br)cc1)NC1CCCCC1	-	-	-	-	-	-
COc1cc(OC)c(OC)cc1/C=C/c1cc[n+](C)c2ccccc12	.	-	.	.	.	.
Cc1ccc(-n2nnnc2SCC(=O)N2CCc3ccccc3C2)c(C)c1	-	-	-	-	-	16.4µM
COC(=O)c1ccc2nc(-c3ccc(F)cc3)c(Cc3cccc(F)c3)n2c1	.	.	-	.	.	.
Cc1nc(Nc2ccc(F)cc2)[nH]c(=O)c1CCC(C)C	-	-	-	-	?	14.6µM
CCOC(=O)c1cccc(Nc2c3c(nc4ccccc24)CCC3)c1	?	-	-	.	-	21µM
COc1ccccc1NS(=O)(=O)c1ccc(C(=O)N2CCCC(C(F)(F)F)C2)cc1 (stereo not drawn)	.	-	-	-	-	23.1µM
CCOc1ccc(OCC)c(NC(=O)C2COc3ccccc3O2)c1 (stereo not drawn)	-	-	-	-	-	?
Cc1cc(C)c(-c2csc(Cc3nc(-c4cc5ccccc5oc4=O)cs3)n2)cc1C	-	-	-	-	-	?
Cc1cnc(C(=O)Nc2nnc(C3CC3)s2)cn1	-	-	-	-	-	?
Cc1ccc(NC(=O)c2ccc(NC(=O)C3CCCCC3C(=O)O)cc2)cc1 (stereo not drawn)	-	-	-	-	-	-
CC(=O)N1c2ccc(S(=O)(=O)NCC3CCC(C(=O)Nc4cccc(C)c4)CC3)cc2CC1C (stereo not drawn)	-	-	-	.	-	?
Nc1c(Cl)ncnc1NCCO	-	-	-	-	-	-
CN(C)c1ccc(S(=O)(=O)N2CCC(Cc3ccccc3)CC2)cn1	.	-	-	.	-	20.6µM
Nc1ncnc2c1ncn2[C@@H]1O[C@H](C(=O)N2CCCN(Cc3cccs3)CC2)[C@@H](O)[C@H]1O	.	-	-	.	.	.
CC(=O)Nc1cccc(C(=O)OCc2ccc(C(=O)Oc3ccc(Cl)cc3)cc2)c1	-	-	-	-	-	.
CC(c1ccccc1)n1c(SCC(=O)N2CC(=O)Nc3ccccc32)nc2ccccc2c1=O (stereo not drawn)	-	-	-[9.22 µM]	-	-	16.4µM
O=C(O)c1ccc(-c2nc(-c3ccccc3)c(-c3cccs3)[nH]2)cc1	-	-	-	-	-	-
COc1ccc(Cl)cc1NC(=O)C1COc2ccccc2O1 (stereo not drawn)	-	-	3.5µM	-	-	-
CC(C)c1nc2ccc(C(=O)Nc3ccccc3F)cc2o1	-	-	-	.	-	.
COc1ccc(-c2csc(NC(=O)CSc3nc4ccccc4c(=O)[nH]3)n2)cc1	-	-	-	-	-	-
CN(CCc1ccccc1)C(=O)c1cccc(NC(=O)Cc2cccc(NC(=O)C3CCN(C(=O)C4CCC4)CC3)c2)c1	.	-	-	.	-	-
CCOC(=O)c1cnc2ccc(OC)cc2c1NCCc1ccc(OC)c(OC)c1	?	-	-	-	?	16µM
Cc1cc(C(=O)COC(=O)c2ccc([N+](=O)[O-])o2)c(C)n1CC1CCCO1 (stereo not drawn)	-	-	15.8µM	-	-	?
O=C(Nc1nc2ccsc2c(=O)s1)c1ccco1	-	-	1.3µM	-	-	?
O=C(Nc1nc(-c2ccccn2)cs1)c1ccccc1-n1cnnn1	?	-	-	-	-	5.8µM
CN(CC(=O)Nc1cccc(S(=O)(=O)N2CCCC2)c1)CC(=O)Nc1ccc(F)c(F)c1F	.	-	-	.	-	?
CC1CCN(S(=O)(=O)c2ccc(C(=O)N3CCCC(C(F)(F)F)C3)cc2)CC1 (stereo not drawn)	.	-	-	-	-	20.6µM
CC(=O)N1c2ccc(S(=O)(=O)NCC3CCC(C(=O)NC4CCCCC4C)CC3)cc2CC1C (stereo not drawn)	-	-	-	-	-	?

Compound activity deposited in PubChem BioAssay by National Center for Advancing Translational Sciences (NCATS).
